Common to all, as to settings: mRNA level, 48 h; actives raise or lower the signal
Read-out in assay [1]: Cytochrome P450 2C19 (Homo sapiens) (UniProt P33261)
As to the kind of experiment: LTEA_HepaRG_CYP2C19: Life Technologies and Expression Analysis (LTEA) Assay for CYP2C19 using HepaRG (AID 2283482). The essentials:
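Transcript levels of CYP2C19 were quantified by qRT-PCR after HepaRG cells were treated for 48 hours with test chemicals up to 100 uM (eight half-log concentrations, 0.5% DMSO vehicle). Gain or loss of signal was fitted relative to DMSO.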

Read-out in assay [2]: CYP2C8 (gene 1558)
The assay is described as follows: LTEA_HepaRG_CYP2C8: Life Technologies and Expression Analysis (LTEA) Assay for CYP2C8 using HepaRG (AID 2283483). The essentials: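 HepaRG (human liver line), 48 h chemical exposure, 8-pt half-log series from 100 uM, 0.5% DMSO vehicle. Readout: CYP2C8 transcript by qRT-PCR, housekeeping-normalized. Bidirectional fit vs DMSO baseline.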

Read-out in assay [3]: CYP2E1 (gene 1571)
The assay is described as follows: LTEA_HepaRG_CYP2E1: Life Technologies and Expression Analysis (LTEA) Assay for CYP2E1 using HepaRG (AID 2283485). The essentials:
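Readout is qRT-PCR of CYP2E1 mRNA, normalized to three housekeeping genes and fitted bidirectionally against 0.5% DMSO. HepaRG cells were dosed 48 h at eight concentrations, highest 100 uM with half-log dilutions.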

Read-out in assay [4]: CYP4A11 (gene 1579)
As to the kind of experiment: LTEA_HepaRG_CYP4A11: Life Technologies and Expression Analysis (LTEA) Assay for CYP4A11 using HepaRG (AID 2283486). In a few lines:
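HepaRG, 48 h chem exposure, 8 conc (100 uM top, half-log), 0.5% DMSO vehicle; qRT-PCR readout, housekeeping-gene normalized; bidirectional curve fit vs DMSO baseline.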

Read-out in assay [5]: Cytochrome P450 3A4 (Homo sapiens) (UniProt P08684)
As to the kind of experiment: LTEA_HepaRG_CYP3A4: Life Technologies and Expression Analysis (LTEA) Assay for CYP3A4 using HepaRG (AID 2283487). The essentials: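 Differentiated HepaRG cells, plated 48 h, then dosed 48 h in serum-free induction medium with 0.5% DMSO, 8 half-log concentrations up to 100 uM, duplicate. CYP3A4 mRNA by qRT-PCR, normalized to ACTB/GAPDH/POLR2A; bidirectional fit versus DMSO.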

Read-out in assay [6]: DNA damage-inducible transcript 3 (DDIT3), DDIT3 (gene 1649)
As to the kind of experiment: LTEA_HepaRG_DDIT3: Life Technologies and Expression Analysis (LTEA) Assay for DNA damage-inducible transcript 3 (DDIT3) using HepaRG (AID 2283488). In a few lines:
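Cells are human HepaRG liver cells treated for 48 h with eight half-log concentrations up to 100 uM in 0.5% DMSO. Transcript levels come from qRT-PCR normalized to three housekeeping genes, with activity fitted in both directions relative to vehicle.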

Read-out in assay [7]: Pro-epidermal growth factor (Homo sapiens) (UniProt P01133)
The assay is described as follows: LTEA_HepaRG_EGF: Life Technologies and Expression Analysis (LTEA) Assay for Epidermal growth factor (EGF) using HepaRG (AID 2283489). In a few lines: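 HepaRG, 48 h dosing, 100 uM top, half-log x8, 0.5% DMSO. Readout: TaqMan qRT-PCR (Fluidigm array), housekeeping-normalized. Gain or loss of signal fit vs DMSO.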

Read-out in assay [8]: Early growth response protein 1 (EGR1) transcription factor, EGR1 (gene 1958)
As to the kind of experiment: LTEA_HepaRG_EGR1: Life Technologies and Expression Analysis (LTEA) Assay for Early growth response protein 1 (EGR1) transcription factor using HepaRG (AID 2283490). The essentials:
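HepaRG, 48 h exposure, 8-pt half-log series from 100 uM, 0.5% DMSO vehicle; EGR1 transcript by TaqMan qRT-PCR (Fluidigm array), housekeeping-normalized; bidirectional fit relative to DMSO baseline.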

Read-out in assay [9]: Ezrin (EZR), EZR (gene 7430)
As to the kind of experiment: LTEA_HepaRG_EZR: Life Technologies and Expression Analysis (LTEA) Assay for Ezrin (EZR) using HepaRG (AID 2283491). The essentials: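 EZR transcript levels came from Fluidigm qRT-PCR and were normalized to three housekeeping genes after 48 h chemical exposure of HepaRG cells. Dosing used an 8-point half-log series with a 100 uM top concentration in 0.5% DMSO, tested in duplicate; both directions were fitted versus vehicle.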

Read-out in assay [10]: Cytochrome P450 3A7 (Homo sapiens) (UniProt P24462)
The assay is described as follows: LTEA_HepaRG_CYP3A7: Life Technologies and Expression Analysis (LTEA) Assay for CYP3A7 using HepaRG (AID 2283492). The essentials: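 Human HepaRG liver cells, 48 h post-plating, switched to serum-free induction medium and exposed in duplicate for 48 h. Dosing: 100 uM top, half-log dilutions, 8 points, 0.5% DMSO vehicle. Read-out: CYP3A7 mRNA, gain or loss fitted against DMSO baseline.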

Read-out in assay [11]: CYP3A5 (gene 1577)
The assay is described as follows: LTEA_HepaRG_CYP3A5: Life Technologies and Expression Analysis (LTEA) Assay for CYP3A5 using HepaRG (AID 2283493). In a few lines: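 Human HepaRG hepatic cells receive 48 h chemical treatment at eight concentrations (half-log steps from 100 uM) in 0.5% DMSO. Expression of CYP3A5 is quantified by Fluidigm qRT-PCR and normalized to three reference genes.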

Read-out in assay [12]: Fatty Acid-Binding Protein 1 (FABP1), FABP1 (gene 2168)
As to the kind of experiment: LTEA_HepaRG_FABP1: Life Technologies and Expression Analysis (LTEA) Assay for Fatty Acid-Binding Protein 1 (FABP1) using HepaRG (AID 2283494). The essentials:
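qRT-PCR readout of FABP1 transcript (normalized to three housekeeping genes) after 48 h chemical exposure of HepaRG cells; eight concentrations, half-log steps, max 100 uM, 0.5% DMSO vehicle; gain or loss fitted relative to DMSO baseline.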

Read-out in assay [13]: Cytochrome P450 4A22 (Homo sapiens) (UniProt Q5TCH4)
As to the kind of experiment: LTEA_HepaRG_CYP4A22: Life Technologies and Expression Analysis (LTEA) Assay for Cytochrome P450 4A22 (CYP4A22) using HepaRG (AID 2283495). The essentials:
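Readout is CYP4A22 transcript induction or loss, quantified by qRT-PCR and normalized to ACTB, GAPDH and POLR2A. Human HepaRG cells receive test chemicals for 48 h at eight half-log concentrations from 100 uM in 0.5% DMSO.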

Read-out in assay [14]: Cytochrome P450 7A1 (Homo sapiens) (UniProt P22680)
The assay is described as follows: LTEA_HepaRG_CYP7A1: Life Technologies and Expression Analysis (LTEA) Assay for Cytochrome P450 7A1 (CYP7A1) using HepaRG (AID 2283496). The essentials: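 HepaRG, 48 h exposure, 8-pt half-log series from 100 uM, 0.5% DMSO vehicle, duplicates. Readout: TaqMan qRT-PCR mRNA vs three housekeeping genes; bidirectional curve fit against DMSO baseline.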

Read-out in assay [15]: Glutamate-cysteine ligase catalytic (GCLC), GCLC (gene 2729)
The assay is described as follows: LTEA_HepaRG_GCLC: Life Technologies and Expression Analysis (LTEA) Assay for Glutamate-cysteine ligase catalytic (GCLC) using HepaRG (AID 2283498). The essentials: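 HepaRG, 48 h exposure, 8-pt half-log series from 100 uM, 0.5% DMSO vehicle; TaqMan qRT-PCR for GCLC mRNA, housekeeping-normalized; bidirectional curve fit vs DMSO baseline.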

Read-out in assay [16]: growth arrest and DNA damage 45 (GADD45G), GADD45G (gene 10912)
The assay is described as follows: LTEA_HepaRG_GADD45G: Life Technologies and Expression Analysis (LTEA) Assay for growth arrest and DNA damage 45 (GADD45G) using HepaRG (AID 2283499). The essentials: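 Gain or loss of GADD45G mRNA, quantified by TaqMan qRT-PCR against three housekeeping genes, is fitted in both directions relative to 0.5% DMSO. Human HepaRG cultures receive test chemical for 48 h at up to 100 uM.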

Read-out in assay [17]: Glutamate-cysteine ligase regulatory (GCLM), GCLM (gene 2730)
The assay is described as follows: LTEA_HepaRG_GCLM: Life Technologies and Expression Analysis (LTEA) Assay for Glutamate-cysteine ligase regulatory (GCLM) using HepaRG (AID 2283500). The essentials: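 Endpoint is GCLM transcript level by qRT-PCR, normalized to three housekeeping genes, after 48 h chemical exposure of human HepaRG cells (0.5% DMSO vehicle, top 100 uM, half-log dilutions). Fitting was bidirectional relative to DMSO.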

Read-out in assay [18]: Glutathione S-transferase M3 (GSTM3), GSTM3 (gene 2947)
The assay is described as follows: LTEA_HepaRG_GSTM3: Life Technologies and Expression Analysis (LTEA) Assay for Glutathione S-transferase M3 (GSTM3) using HepaRG (AID 2283501). In a few lines:
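HepaRG, plated 48 h, then serum-free induction medium; test chemical 48 h, duplicate; 100 uM top, half-log x8, 0.5% DMSO. Read-out: GSTM3 mRNA (TaqMan qRT-PCR, Fluidigm array). Bidirectional fit vs DMSO.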

Read-out in assay [19]: Glutathione S-Transferase (GSTA2), GSTA2 (gene 2939)
As to the kind of experiment: LTEA_HepaRG_GSTA2: Life Technologies and Expression Analysis (LTEA) Assay for Glutathione S-Transferase (GSTA2) using HepaRG (AID 2283497). In a few lines:
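qRT-PCR readout of GSTA2 transcript, normalized to three housekeeping genes, fitted bidirectionally against 0.5% DMSO baseline. Differentiated HepaRG cells received compound for 48 h at 8 concentrations (top 100 uM, half-log steps).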

Each structure is given as a SMILES string. Active and inactive are the calls of the source. The calls were made as follows: active = hit-call score of the fitted dose curve at least 0.9, where 1 is the maximum; inactive = score below 0.9.

Chain of Cytochrome P450 3A4 (Homo sapiens) (P08684 whole entry, looked up): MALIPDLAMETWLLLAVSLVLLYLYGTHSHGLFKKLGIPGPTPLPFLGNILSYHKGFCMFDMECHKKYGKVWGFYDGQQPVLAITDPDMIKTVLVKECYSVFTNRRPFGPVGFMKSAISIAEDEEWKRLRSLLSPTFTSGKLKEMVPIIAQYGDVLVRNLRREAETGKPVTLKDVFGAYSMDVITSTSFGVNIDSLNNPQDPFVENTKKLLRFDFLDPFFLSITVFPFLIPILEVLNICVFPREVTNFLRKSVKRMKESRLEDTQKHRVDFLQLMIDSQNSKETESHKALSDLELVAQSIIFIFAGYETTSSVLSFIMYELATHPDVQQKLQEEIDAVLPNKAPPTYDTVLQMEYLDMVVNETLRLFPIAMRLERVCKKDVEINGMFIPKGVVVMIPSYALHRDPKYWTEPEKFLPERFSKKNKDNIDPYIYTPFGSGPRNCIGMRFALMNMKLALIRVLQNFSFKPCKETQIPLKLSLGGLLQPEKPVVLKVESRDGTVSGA
Chain of Cytochrome P450 3A7 (Homo sapiens) (P24462 whole entry, looked up): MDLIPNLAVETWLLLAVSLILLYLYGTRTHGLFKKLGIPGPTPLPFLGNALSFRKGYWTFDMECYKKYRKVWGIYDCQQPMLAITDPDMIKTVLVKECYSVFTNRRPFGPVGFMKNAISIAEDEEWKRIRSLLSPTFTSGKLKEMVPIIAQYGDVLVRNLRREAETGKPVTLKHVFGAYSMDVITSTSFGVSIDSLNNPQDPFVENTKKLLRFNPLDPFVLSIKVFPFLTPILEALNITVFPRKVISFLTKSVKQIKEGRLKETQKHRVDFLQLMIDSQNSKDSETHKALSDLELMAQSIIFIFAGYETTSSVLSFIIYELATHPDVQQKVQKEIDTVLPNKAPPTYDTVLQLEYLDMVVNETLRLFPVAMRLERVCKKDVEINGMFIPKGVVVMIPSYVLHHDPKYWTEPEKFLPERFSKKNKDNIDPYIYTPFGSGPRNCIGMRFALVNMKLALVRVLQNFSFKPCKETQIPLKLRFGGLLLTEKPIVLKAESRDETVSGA
Chain of Cytochrome P450 2C19 (Homo sapiens) (P33261 whole entry, looked up): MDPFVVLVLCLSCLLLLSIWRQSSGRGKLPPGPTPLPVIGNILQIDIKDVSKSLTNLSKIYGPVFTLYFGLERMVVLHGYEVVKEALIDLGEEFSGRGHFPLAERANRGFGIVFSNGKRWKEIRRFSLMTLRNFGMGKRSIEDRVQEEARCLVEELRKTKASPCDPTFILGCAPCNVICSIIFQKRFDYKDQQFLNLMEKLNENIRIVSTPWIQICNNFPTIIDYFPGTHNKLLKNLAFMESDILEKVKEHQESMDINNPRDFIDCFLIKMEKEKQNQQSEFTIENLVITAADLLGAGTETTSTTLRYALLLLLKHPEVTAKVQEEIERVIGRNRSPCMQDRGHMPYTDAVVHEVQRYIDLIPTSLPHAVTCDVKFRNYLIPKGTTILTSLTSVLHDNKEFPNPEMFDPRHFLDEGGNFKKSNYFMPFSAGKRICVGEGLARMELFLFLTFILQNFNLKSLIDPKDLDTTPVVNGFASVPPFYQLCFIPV

A word on the AC50: it is the concentration giving half of the maximal activity seen. With `CCCOCC(=Nc1ccc(Cl)cc1C(F)(F)F)n1ccnc1`, the AC50 in [1] was 32.5 µM (active); in assay [2], 25.7 µM (active); in assay [3], 13.2 µM (active); in assay [4], 23 µM (active); in assay [5], 73.5 µM (active); in assay [6] it was 72.4 µM (active). Also, the AC50 in assay [10] was 23 µM (active); in assay [11], 71 µM (active); in assay [12], 14.6 µM (active); in assay [13], 15.8 µM (active); in [14], 30.6 µM (active); in [15] it was 91 µM (active). In addition, the outcome in assay [7], in [8], in assay [9], in assay [16], in [17] and in assay [18] was inactive.

On to `Cc1ccn2nc(S(=O)(=O)Nc3c(F)cccc3F)nc2n1`, for which the result in [1], in [2], in assay [3], in assay [4], in assay [6] and in [7] was inactive. The outcome in assay [8], in [10], in assay [11], in assay [12], in assay [13] and in assay [14] was inactive. Further, the compound was called inactive in assay [19], in [15], in assay [16], in assay [17] and in assay [18]. The AC50 in [5] is 40.5 µM (active).

Turning to `CC(C1CC1)C(O)(Cn1cncn1)c1ccc(Cl)cc1` (configuration not stated), the AC50 in assay [1] is 12.8 µM (active); in assay [2], 0.327 µM (active); in assay [3], 49.5 µM (active); in assay [4] it was 49.8 µM (active); in assay [5], 3.9 µM (active); in assay [6] it was 72.3 µM (active). Moreover, the AC50 is 2.25 µM (active) in assay [10]; 12.5 µM (active) in assay [12]; 44.9 µM (active) in assay [13]; 18.8 µM (active) in assay [14]; 76.7 µM (active) in [19]. For the same compound, the outcome in assay [7], in assay [8], in [9], in assay [11], in assay [15] and in [16] was inactive. Moreover, the result in assay [17] and in assay [18] was inactive.

With `CNC(=O)ON=C(C)SC`, the compound was classed as inactive in assay [1], in [2], in assay [3], in assay [4], in assay [5] and in [6]. Moreover, the compound was called inactive in assay [7], in assay [8], in [10], in assay [11], in assay [12] and in assay [13]. Further, the call in assay [14], in assay [15], in [16], in assay [17] and in assay [18] was inactive.

Source of the values: PubChem BioAssay (EPA / NIEHS).
